# About 79,000 compounds went through this panel and 15% of them were active in at least one assay; those are over-represented in the sample as a whole. Values without a mark were called inactive. The source made the active and inactive calls. No stated cut-off is given here; in the data, active means growth inhibition above about 70%; inactive means the rest.
# How the values were obtained:
# [1] = NCI Yeast Anticancer Drug Screen. Data for the rad50 strain (AID 155);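 further: 0% = growth of vehicle-only cultures of the same strain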; conditions: S. cerevisiae rad50 strain growth inhibition, stronger effect = higher value
# Outline: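 A DNA repair-deficient yeast mutant serves as the test organism; compound-induced growth inhibition is calculated against vehicle-treated cells.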
# [2] = NCI Yeast Anticancer Drug Screen. Data for the mec2-1 strain (AID 157); conditions: S. cerevisiae mec2-1 strain, stronger effect = higher value
# Outline: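 Mutant yeast (mec2-1) grown with compound; growth inhibition relative to vehicle control reported.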
# [3] = NCI Yeast Anticancer Drug Screen. Data for the sgs1 mgt1 strain (AID 161);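 further: 0% = growth of cultures given vehicle only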; conditions: S. cerevisiae sgs1 mgt1 strain, stronger effect = higher value
# Outline: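 Growth of a repair-deficient yeast mutant was monitored after compound treatment and expressed as inhibition relative to vehicle-treated cultures.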
# [4] = NCI Yeast Anticancer Drug Screen. Data for the cln2 rad14 strain (AID 165);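 further: 0% = growth equal to vehicle treated cultures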; conditions: S. cerevisiae cln2 rad14 strain, stronger effect = higher value
# Outline: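 Readout is yeast growth inhibition versus vehicle-treated controls, using a strain with cln2 and rad14 alterations exposed to compound.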
# [5] = NCI Yeast Anticancer Drug Screen. Data for the bub3 strain (AID 167); conditions: S. cerevisiae bub3 mutant strain, stronger effect = higher value
# Outline: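 Inhibition values come from growth of compound-treated mutant yeast normalised to vehicle-treated controls.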
# [6] = NCI Yeast Anticancer Drug Screen. Data for the mlh1 rad18 strain (AID 175); conditions: S. cerevisiae mlh1 rad18 strain growth inhibition, stronger effect = higher value
# Outline: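 Genetically defined yeast (DNA repair-deficient) exposed to compounds; growth inhibition determined relative to vehicle.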
# [7] = at 5.0 µM (retest, dose inferred, filed as 0.5)
# [8] = at 50.0 µM (retest, dose inferred, filed as 5.0)
Compound,"growth inhibition [1, 7]","growth inhibition [1, 8]",growth inhibition ([1]; at 50.0 µM),"growth inhibition [2, 7] [%]","growth inhibition [2, 8]",growth inhibition ([2]; at 50.0 µM),"growth inhibition [3, 7] [%]","growth inhibition [3, 8]",growth inhibition ([3]; at 50.0 µM),"growth inhibition [4, 7] [%]","growth inhibition [4, 8]",growth inhibition ([4]; at 50.0 µM),"growth inhibition [5, 7] [%]","growth inhibition [5, 8]",growth inhibition ([5]; at 50.0 µM),"growth inhibition [6, 7] [%]","growth inhibition [6, 8]",growth inhibition ([6]; at 50.0 µM)
Cc1[nH]ccc2c(C)c3nc4ccccc4c3cc12,47%,97% (active),90% (active),10,87% (active),88.3% (active),14,87% (active),90.5% (active),4,82% (active),82.9% (active),9,73% (active),89% (active),13,95% (active),90.3% (active)
Cc1c(N=Nc2ccc(Br)cc2)c(-c2ccccc2)nn1C(=S)S,-1%,20%,88.7% (active),2,26%,88% (active),3,45%,90.5% (active),4,34%,51.5%,3,74% (active),86.6% (active),1,31%,92.7% (active)
NC(=O)c1ccccc1OC(=O)NCCO,6%,-3%,3.2%,-2,-5%,-1.7%,3,2%,-1.2%,-1,-7%,35.8%,-4,3%,1.7%,0,7%,7.35%
O=S(=O)(Nc1ccc(NS(=O)(=O)c2ccccc2)c(N2N=N2)c1)c1ccccc1,1%,69%,86.3% (active),2,80% (active),66.2%,4,76% (active),88.9% (active),0,55%,79.1% (active),-2,62%,75.4% (active),-2,79% (active),76.6% (active)
c1ccc2c(c1)ccc1c[n+]3c4ccccc4ccc3n12,62%,94% (active),73.6% (active),28,88% (active),85.5% (active),34,82% (active),68%,57,91% (active),87% (active),55,93% (active),73.4% (active),56,91% (active),83.2% (active)
CC(=O)OC1COC(n2ccc3cc(Br)c([N+](=O)[O-])cc32)C(OC(C)=O)C1OC(C)=O (stereo not given),-16%,2%,69.7%,-5,8%,4.55%,-25,47%,78% (active),-45,3%,5.45%,-23,71% (active),83.5% (active),-27,36%,47.9%
Nc1ccccc1Sc1ccccc1,36%,58%,83.2% (active),26,61%,77.3% (active),46,66%,62.5%,29,47%,83.2% (active),37,73% (active),64.5%,35,78% (active),71% (active)
O=S(=O)(Nc1ccccn1)c1ccc(N=Cc2c3ccccc3nc3cc(Cl)ccc23)cc1,2%,27%,98.8% (active),5,18%,85.8% (active),1,1%,99.2% (active),4,-17%,97.5% (active),9,6%,57.6%,5,6%,98.2% (active)
O=C1C2C3C=CC(C3)C2C(=O)C2C3C=CC(C3)C12 (stereo not given),70% (active),96% (active),98.6% (active),58,98% (active),99.3% (active),65,99% (active),99% (active),23,95% (active),88% (active),53,96% (active),98.9% (active),60,98% (active),99.2% (active)
Cc1cc(O)c(/C=N/C(=S)Nc2ccc(S(N)(=O)=O)cc2)c(=O)o1,17%,42%,-24.4%,13,32%,4.9%,19,57%,-10.2%,8,39%,-6.55%,31,56%,1.45%,9,44%,-33.1%
